Results as given in PubChem BioAssay.
Results with a measured potency or affinity are listed apart. The source made the active and inactive calls.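 How the source made its calls, unless noted: active means a fitted half-maximal concentration no higher than twice the top valid tested dose, with signal falling as cells die; inconclusive means flat curve between -70% and -30%, or poor fit; inactive means the rest, including signal rising instead of falling.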

Test: HepG2 cell cytotoxicity, dose response, cytotoxicity control, cherry-picks, set 2 (AID 687002;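 active means a dose-response fit showing signal loss, with half-maximal concentration no higher than twice the top tested dose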)
Settings: HepG2 viability, ATP luminescence (CellTiter-Glo), 48 h; series mostly up to 26 µM; activity change, negative = cytotoxicity: at the top concentration
In the case of `CO[C@H]1CN(C)C(=O)c2cc(NS(=O)(=O)c3ccc(C)cc3)ccc2OC[C@@H](C)N(C(=O)NC(C)C)C[C@@H]1C`, the “activity change, negative = cytotoxicity” value is reported as -17.5% (inactive). In the case of `COc1ccc(CNC(=O)C[C@H]2CC[C@H]3[C@@H](COc4ccc(NC(=O)C5CC5)cc4C(=O)N3C)O2)cc1`, the “activity change, negative = cytotoxicity” value is reported as 3.34% (inactive). In the case of `O=C(Cc1cccs1)N1CCN(c2ccccc2)CC1`, the “activity change, negative = cytotoxicity” value is reported as 23.5% [at 42 µM] (inactive). In the case of `Cc1noc(C)c1S(=O)(=O)Nc1ccc2c(c1)CC(=O)N([C@@H](C)CO)C[C@@H](C)[C@@H](CN(C)S(=O)(=O)c1cccs1)O2`, the “activity change, negative = cytotoxicity” value is reported as 7.86% [at 23.5 µM] (inactive). With `C[C@@H]1CN([C@@H](C)CO)C(=O)c2cc(NC(=O)C3CCCCC3)ccc2O[C@@H](C)CCCCO[C@@H]1CN(C)C(=O)NC1CCCCC1` the “activity change, negative = cytotoxicity” value was 25.3% (inactive). In the case of `O=C(C[C@H]1CC[C@H]2[C@@H](COC[C@H](O)CN2Cc2cccc(Cl)c2)O1)Nc1nccs1`, the “activity change, negative = cytotoxicity” value is reported as 7.06% (inactive).

Test: HeLa cell cytotoxicity, dose response, cytotoxicity control, ATP luminescence, cherry-pick samples (AID 687004);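 further: 0% = neutral control median and -100% = staurosporine 10 µM control median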
Settings: HeLa viability, ATP luminescence (CellTiter-Glo), 48 h; series mostly up to 26 µM; activity change, negative = cytotoxicity: at the top concentration
In the case of `O=C(Nc1cccc(F)c1)N[C@H]1CC[C@@H](CCNS(=O)(=O)c2cccc(Cl)c2)O[C@@H]1CO`, the “activity change, negative = cytotoxicity” value is reported as 2.34% (inactive). In the case of `CCC(=O)N1[C@@H]2Cn3c(cccc3=O)[C@H]1[C@@H](C(=O)NCc1ccccc1)[C@@H]2CO`, the “activity change, negative = cytotoxicity” value is reported as -0.937% [at 23.5 µM] (inactive). In the case of `Cc1ccc(S(=O)(=O)N[C@@H]2CCCN(Cc3cccc(OCCO)c3)C2)cc1`, the “activity change, negative = cytotoxicity” value is reported as 9.54% [at 21 µM] (inactive). With `C[C@H](CO)N1C[C@H](C)[C@@H](CN(C)C(=O)c2cccc(F)c2)Oc2cc(-c3cncnc3)ccc2S1(=O)=O` the “activity change, negative = cytotoxicity” value was 8.45% (inactive). With `COc1ccc(NC(=O)N(C)C[C@H]2OCCCC[C@@H](C)Oc3ccc(N(C)C)cc3C(=O)N([C@H](C)CO)C[C@H]2C)cc1` the “activity change, negative = cytotoxicity” value was -1.02% (inactive). In the case of `COc1ccc(NC(=O)N(C)C[C@@H]2OCCCC[C@H](C)Oc3ccc(NC(=O)Nc4ccc5c(c4)OCO5)cc3C(=O)N([C@H](C)CO)C[C@@H]2C)cc1`, the “activity change, negative = cytotoxicity” value is reported as 9.47% (inactive). In the case of `CNC[C@@H]1Oc2cc(Br)ccc2S(=O)(=O)N([C@H](C)CO)C[C@H]1C`, the “activity change, negative = cytotoxicity” value is reported as 8.41% (inactive). With `O=C(C[C@H]1CC[C@@H]2[C@H](COC[C@@H](O)CN2Cc2cccc(C(F)(F)F)c2)O1)NCc1ccc(Cl)cc1` the “activity change, negative = cytotoxicity” value was 1.02% [at 23.5 µM] (inactive). In the case of `C[C@@H]1CN([C@H](C)CO)C(=O)c2cc(-c3ccc(F)cc3)cnc2O[C@H]1CN(C)CC1CCCCC1`, the “activity change, negative = cytotoxicity” value is reported as -2.5% (inactive). In the case of `CC(C)NC(=O)Nc1ccc2c(c1)C(=O)N([C@@H](C)CO)C[C@@H](C)[C@@H](CN(C)C(=O)c1ccncc1)OCCCC[C@@H](C)O2`, the “activity change, negative = cytotoxicity” value is reported as 8.85% (inactive). In the case of `CCCN(C)C[C@H]1OCCCC[C@@H](C)Oc2ccc(NC(=O)NC(C)C)cc2C(=O)N([C@@H](C)CO)C[C@H]1C`, the “activity change, negative = cytotoxicity” value is reported as 6.96% (inactive). For `CO[C@@H]1CN(C)C(=O)c2cc(NC(=O)C3CC3)ccc2OC[C@H](C)N(C(=O)c2ccncc2)C[C@H]1C`, the “activity change, negative = cytotoxicity” value was 2.97% (inactive). In the case of `Cc1cccc(C)c1NC(=O)CN1CCN(C(=O)CNC(=O)c2ccc(N3CCCC3=O)cc2)CC1`, the “activity change, negative = cytotoxicity” value is reported as 0.39% (inactive). With `C[C@@H]1CCCCO[C@H](CN(C)C(=O)c2ccncc2)[C@H](C)CN([C@H](C)CO)C(=O)c2cc(NC(=O)CCC(F)(F)F)ccc2O1` the “activity change, negative = cytotoxicity” value was 11.1% (inactive). In the case of `O=C(C[C@H]1C=C[C@H](NC(=O)C2CCC2)[C@@H](CO)O1)NC1CCC1`, the “activity change, negative = cytotoxicity” value is reported as 1.69% (inactive). For `CNC(=O)C[C@H]1CC[C@H]2[C@@H](COc3ccc(NC(=O)Nc4ccccc4)cc3C(=O)N2C)O1`, the “activity change, negative = cytotoxicity” value was 9.98% (inactive). In the case of `C=CCNC(=O)CN(c1ccc(F)cc1)S(=O)(=O)c1ccc(OC)cc1`, the “activity change, negative = cytotoxicity” value is reported as 0.77% (inactive). In the case of `O=C(Nc1ccc(F)cc1)N1C[C@@H]2[C@H](c3ccccc31)[C@H](CO)N2Cc1cocn1`, the “activity change, negative = cytotoxicity” value is reported as 6.04% (inactive). For `Cc1ccccc1S(=O)(=O)N[C@H]1CC[C@H](CCNS(=O)(=O)c2cccc(F)c2)O[C@H]1CO`, the “activity change, negative = cytotoxicity” value was 6.75% (inactive). With `C[C@@H]1CN([C@@H](C)CO)C(=O)CCCn2cc(nn2)CO[C@@H]1CN(C)C(=O)CCCN(C)C` the “activity change, negative = cytotoxicity” value was 12.2% [at 28.5 µM] (inactive). With `Cc1cccc(C)c1NC(=O)CNC(=O)C1CCCC1` the “activity change, negative = cytotoxicity” value was 1.76% (inactive). For `COc1ccccc1-c1ccc([C@H]2[C@@H](C#N)N(C(=O)C3CC3)[C@@H]2CO)cc1`, the “activity change, negative = cytotoxicity” value was 0.138% [at 23.5 µM] (inactive). With `CNC[C@@H]1Oc2c(NS(=O)(=O)c3cccs3)cccc2C(=O)N([C@@H](C)CO)C[C@H]1C` the “activity change, negative = cytotoxicity” value was 9.25% (inactive). For `C[C@@H]1CCCCO[C@@H](CN(C)Cc2ccncc2)[C@@H](C)CN([C@@H](C)CO)C(=O)c2cc(NC(=O)c3ccncc3)ccc2O1`, the “activity change, negative = cytotoxicity” value was 10.1% [at 23.5 µM] (inactive). For `CC(Sc1ncnc2c1cnn2-c1ccccc1)C(=O)Nc1ccc(N2CCOCC2)cc1` (configuration not stated), the “activity change, negative = cytotoxicity” value was -4.32% (inactive). In the case of `C[C@@H]1CN([C@@H](C)CO)C(=O)c2cc(NS(=O)(=O)c3ccc(F)cc3)ccc2O[C@@H](C)CCCCO[C@@H]1CN(C)Cc1ccc2c(c1)OCO2`, the “activity change, negative = cytotoxicity” value is reported as -0.387% (inactive).
